Results filed as inconclusive are left out. Values without a mark were called inactive. The source made the active and inactive calls. Calls follow the shape of the dose curve; as a rule, active = well fitted activation curve with a large enough effect; inconclusive = small, poorly fitted or top-dose-only effect; inactive = flat fitted curve, though single readings scatter.
% is scaled to controls: 0 for no effect and ±100 for the full control effect; potency is read from the fitted curve at half-maximal effect.

The assay in a line: qHTS assay to identify small molecule phospholipidosis (PLD) inducers (AID 1259344). Conditions: HepG2 phospholipidosis, LipidTOX Red imaging, 24 h; series mostly up to 38.3 µM; PLD induction: at the top concentration. Summed up:
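Cells (HepG2, 900 per well) attach for 4 h, receive LipidTOX Red and compound together, incubate 24 h at 37 C, are fixed 30 min with paraformaldehyde/Hoechst, then imaged at one site per well.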
With `COC(=O)C(CN)c1c[nH]c2ccc(OC)cc12` (stereo not given), the “PLD induction” value was -0.964%.
With `O=C1C2CC3CC1CC(O)(C3)C2`, the “PLD induction” value is 0.237%.
With `C=C1[C@H](CO)[C@@H](O)C[C@@H]1n1cnc2c(=O)[nH]c(N)nc21`, the “PLD induction” value was 2.21%.
Same read-out and setting: next, `NCC(O)CC(=O)O` (stereo not given): 0.204%.
Turning to `CNCCC=C1c2ccccc2CCc2ccccc21`, the Potency is 10 µM (active).
Consider `C=N[C@@H](C(=O)N[C@@H]1C(=O)N2[C@@H]1SC(C)(C)[C@@H]2C(=O)O)c1ccccc1`, for which the “PLD induction” value was 0.226%.
On to `C[C@H](O)CN(C)C`, for which the “PLD induction” value is -0.434%.
With `N[C@H](CO)C(=O)O`, the “PLD induction” value is 2.42%.
As to `COC(=O)C[C@](O)(CCCC(C)(C)O)C(=O)O[C@@H]1C(OC)=CC23CCCN2CCc2cc4c(cc2[C@H]13)OCO4` (stereo not given in full), the Potency entry is “inactive”.
Regarding `C[C@H](Cc1ccc(O)c(O)c1)[C@@H](C)Cc1ccc(O)c(O)c1`, the “PLD induction” value was -1.08%.
With `CO/N=C(\C(=O)N[C@@H]1C(=O)N2C(C(=O)O)=C(CSc3nc(C)c(CC(=O)O)s3)CS[C@H]12)c1csc(N)n1`, the “PLD induction” value is 1.35%.
For the compound `CCCCC[C@H](O)/C=C/[C@@H]1[C@@H](C/C=C\CCCC(=O)O)[C@@H](O)C[C@H]1O`, the Potency entry is “inactive”.
For `Cc1ccc(C(C)(C)c2ccc(C)cc2)cc1`, the “PLD induction” value was -0.975%.
`OCCCNc1ccccc1`: the “PLD induction” value was -0.547%.
`Cc1cccc(C)c1NC(=O)C1CCCCN1C` (stereo not given): the “PLD induction” value was 0.739%.
Turning to `Cc1cc(C(=O)NCCc2ccc(S(=O)(=O)NC(=O)NN3CCCCCC3)cc2)no1`, the “PLD induction” value was -0.0169%.
As for `CCOc1cc(CC(=O)N[C@@H](CC(C)C)c2ccccc2N2CCCCC2)ccc1C(=O)O`, the “PLD induction” value was 4.37% [at 15.5 µM].
`O=C(O)COc1ccccc1/C=N/NC(=O)c1ccncc1`: the “PLD induction” value is 0.132%.
Still for that read-out and setting: next, `COc1cc(NS(C)(=O)=O)ccc1Nc1c2ccccc2nc2ccccc12`: 11.3%.
With `CC(C)=CCC/C(C)=C/CC/C(C)=C/CC/C=C(\C)CC/C=C(\C)CCC=C(C)C`, the Potency entry was “inactive”.
On the same count and under the same terms, next, `CC(C)(C)c1ccc2c(S(=O)(=O)O)c(C(C)(C)C)ccc2c1`: “inactive”.
On to `O=C1c2ccccc2CN2C(=O)c3ccccc3CN12`, for which the “PLD induction” value was -0.683%.
Turning to `CCC1OC(=O)C[C@@H](O)[C@H](C)[C@@H](O[C@@H]2O[C@H](C)C[C@H](N(C)C)[C@H]2O)[C@@H](CC=O)C[C@@H](C)C(=O)/C=C/[C@]2(C)OC2C1C` (stereo not given in full), the Potency result is “inactive”.
Regarding `CCN(CC)C(=S)S`, the “PLD induction” value is -0.588%.
In the case of `CC(C)(S)C(=O)N[C@@H](CS)C(=O)O`, the Potency entry is “inactive”.
For `O.O.O.O.O.O.O.O=S(=O)([O-])[O-].[Co+2]`, the “PLD induction” value is -1.76%.
On to `NC(=S)NS(=O)(=O)c1ccc(N)cc1`, for which the “PLD induction” value is -0.138%.
With `NS(=O)(=O)c1cc(Cl)c(Cl)c(S(N)(=O)=O)c1`, the “PLD induction” value is 3.02% [at 15.5 µM].
Regarding `CCN1CCCC1CNC(=O)c1cc(S(=O)(=O)CC)ccc1OC` (stereo not given), the Potency result is “inactive”.
Same read-out and setting: next, `CC[C@H]1OC(=O)C[C@@H](O)[C@H](C)[C@@H](O[C@@H]2O[C@H](C)[C@@H](O[C@H]3C[C@@](C)(O)[C@@H](O)[C@H](C)O3)[C@H](N(C)C)[C@H]2O)[C@@H](CC=O)C[C@@H](C)C(=O)/C=C/C(C)=C/[C@@H]1CO[C@@H]1O[C@H](C)[C@@H](O)[C@@H](OC)[C@H]1OC`: “inactive”.
As to `CC(C)CCC[C@@H](C)[C@H]1CC[C@H]2[C@@H]3CC=C4C[C@@H](O)CC[C@]4(C)[C@H]3CC[C@]12C`, the “PLD induction” value was -1.5%.
Regarding `C=C1[C@@H]2CC[C@@H](C2)C1(C)C`, the “PLD induction” value is 2.78%.
In the case of `NC(=O)c1cc[n+](CC2=C(C(=O)O)N3C(=O)[C@@H](NC(=O)C(c4ccccc4)S(=O)(=O)[O-])[C@H]3SC2)cc1` (stereo not given in full), the “PLD induction” value was -0.639% [at 15.5 µM].
Still for that read-out and setting: next, `C=CC[N@@+]12CC[C@@]34c5ccccc5N5/C=C6/[C@H]7C[C@H]8[C@@]9(CC[N@@+]8(CC=C)C/C7=C/CO)c7ccccc7N(/C=C(/[C@@H](C[C@@H]31)/C(=C\CO)C2)[C@H]54)[C@@H]69`: 0.23% [at 15.5 µM]; `NC(N)=NCCCCN=C(N)N`: -6.42%.
With `CC(=O)NC[C@H]1CN(c2ccc(N3CCOCC3)c(F)c2)C(=O)O1`, the “PLD induction” value was -0.351%.
For `Cc1cc(-c2ccc(N=Nc3ccc4c(S(=O)(=O)O)cc(S(=O)(=O)O)c(N)c4c3O)c(C)c2)ccc1N=Nc1ccc2c(S(=O)(=O)O)cc(S(=O)(=O)O)c(N)c2c1O`, the Potency result was “inactive”.
For `C=CC1=C(C(=O)O)N2C(=O)[C@@H](NC(=O)/C(=N\O)c3csc(N)n3)[C@H]2SC1` (stereo in doubt), the Potency entry was “inactive”.
Take `CO[C@H]1C[C@@H]2CC[C@@H](C)[C@@](O)(O2)C(=O)C(=O)N2CCCC[C@H]2C(=O)O[C@H]([C@H](C)C[C@@H]2CC[C@@H](O)[C@H](OC)C2)CC(=O)[C@H](C)C=C(C)[C@@H](O)[C@@H](OC)C(=O)[C@H](C)C[C@H](C)/C=C/C=CC=C1C`: the Potency entry was “inactive”.
In the case of `CC/C=C\C/C=C\C/C=C\C/C=C\C/C=C\CCCC(=O)O`, the “PLD induction” value was -0.22%.

Source of the values: PubChem BioAssay (Tox21).
